Assay results reported in article PMC4336329 (PLoS ONE, 2015).
The campaign covered roughly 310,000 compounds. About 14,000 (4.5%) showed an effect of 50% or more. Effects have a minus sign here. The list comes from a sample in which strong results are over-represented; it also holds similar structures and randomly drawn compounds.
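Note: peak tail current of the secondary pulse compared with the same well before compound.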

The compounds below were run against human ether-à-go-go-related gene (hERG) potassium channel (human, UniProt Q12809) (assay: primary screen, population patch clamp on CHO cells stably expressing hERG; higher = less effect of the substance).
Chain of human ether-à-go-go-related gene (hERG) potassium channel (Q12809 whole entry, looked up): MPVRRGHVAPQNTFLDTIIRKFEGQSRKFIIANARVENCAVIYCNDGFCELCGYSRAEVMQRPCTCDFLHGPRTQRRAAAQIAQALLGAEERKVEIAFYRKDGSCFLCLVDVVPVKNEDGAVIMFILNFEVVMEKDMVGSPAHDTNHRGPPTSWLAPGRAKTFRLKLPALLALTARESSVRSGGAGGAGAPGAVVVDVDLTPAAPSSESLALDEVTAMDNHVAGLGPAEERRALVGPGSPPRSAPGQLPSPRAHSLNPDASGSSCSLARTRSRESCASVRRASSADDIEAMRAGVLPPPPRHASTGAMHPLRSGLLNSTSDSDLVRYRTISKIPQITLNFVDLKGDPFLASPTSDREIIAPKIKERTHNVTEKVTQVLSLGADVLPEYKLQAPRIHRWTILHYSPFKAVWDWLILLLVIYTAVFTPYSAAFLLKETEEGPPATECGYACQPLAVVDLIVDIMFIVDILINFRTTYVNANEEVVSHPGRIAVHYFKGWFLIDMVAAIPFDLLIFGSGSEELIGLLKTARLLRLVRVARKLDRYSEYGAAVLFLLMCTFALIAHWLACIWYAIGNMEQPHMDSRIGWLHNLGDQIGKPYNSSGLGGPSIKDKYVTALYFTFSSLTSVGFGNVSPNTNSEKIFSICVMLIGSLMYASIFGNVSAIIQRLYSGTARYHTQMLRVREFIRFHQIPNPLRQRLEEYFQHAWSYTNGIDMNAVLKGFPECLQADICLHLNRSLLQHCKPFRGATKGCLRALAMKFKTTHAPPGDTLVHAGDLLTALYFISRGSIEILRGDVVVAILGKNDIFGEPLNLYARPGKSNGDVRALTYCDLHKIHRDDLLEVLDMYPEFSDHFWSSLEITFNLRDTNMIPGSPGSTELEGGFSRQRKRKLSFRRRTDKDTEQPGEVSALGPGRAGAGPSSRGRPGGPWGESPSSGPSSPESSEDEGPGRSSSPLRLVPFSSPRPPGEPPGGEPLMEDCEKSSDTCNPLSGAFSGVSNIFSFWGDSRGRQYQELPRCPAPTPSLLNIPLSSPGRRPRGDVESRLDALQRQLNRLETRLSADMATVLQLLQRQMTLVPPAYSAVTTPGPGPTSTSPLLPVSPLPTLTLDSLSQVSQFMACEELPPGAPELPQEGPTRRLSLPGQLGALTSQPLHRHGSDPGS
`CC(C)(C)NC(=O)CN1CCC(NC(=O)C23CC4CC(CC(C4)C2)C3)CC1` was tested, and the “hERG current change (%, negative = inhibition) at 10uM” value was 28.1%.
With `COc1cc2c(c(OC)c1OC)-c1ccc(O)c(=O)cc1C(NC(C)=O)CC2` (centres unmarked) the “hERG current change (%, negative = inhibition) at 10uM” value was 13.7%.
In the case of `O=C(NS(=O)(=O)Oc1ccc(Cl)cc1)OC[C@@H]1CCCN2CCCC[C@H]12`, the “hERG current change (%, negative = inhibition) at 10uM” value is reported as 28.2%.
`COc1ccccc1NC(=O)c1nnn(Cc2ccccc2)c1NC(=O)C(F)(F)F` was tested, and the “hERG current change (%, negative = inhibition) at 10uM” value was -53%.
In the case of `CN(C)S(=O)(=O)c1cccc(C(=O)Nc2cc(Cl)cc(Cl)c2)c1`, the “hERG current change (%, negative = inhibition) at 10uM” value is reported as 4.25%.
With `O=C(NCc1ccccc1)N1CCC(Cc2ccccc2)CC1` the “hERG current change (%, negative = inhibition) at 10uM” value was 10.5%.
For `CC(C)Cc1ccc(CN2CCCC(NC(=O)CCn3cnnn3)C2)cc1` (centres unmarked), the “hERG current change (%, negative = inhibition) at 10uM” value was -46.2%.
`O=C(NCC1CCN(Cc2ccccc2F)CC1)Nc1ccccc1F` was tested, and the “hERG current change (%, negative = inhibition) at 10uM” value was -22.5%.
In the case of `Cc1cc(C)cc(N(CC(=O)Nc2ccc(C)cc2Cl)S(=O)(=O)c2c(C)[nH]c(=O)[nH]c2=O)c1`, the “hERG current change (%, negative = inhibition) at 10uM” value is reported as -7.63%.
With `Cc1ccc(CCNS(=O)(=O)c2cc3c(cc2C)n(C)c(=O)c(=O)n3C)cc1` the “hERG current change (%, negative = inhibition) at 10uM” value was -30.8%.
For `O=[N+]([O-])c1ccc(S(=O)(=O)Nc2ccc(-c3ccc(N4CCOCC4)nn3)cc2)cc1`, the “hERG current change (%, negative = inhibition) at 10uM” value was -7.79%.
With `Cc1cc(C)c(CN2CCC(n3nccc3NC(=O)c3ccccc3Cl)CC2)cc1C` the “hERG current change (%, negative = inhibition) at 10uM” value was -50.8%.
With `COc1ccc(CN(C2CCCC2)S(=O)(=O)c2ccc(-n3cnnn3)cc2)cc1OC` the “hERG current change (%, negative = inhibition) at 10uM” value was -64%.
In the case of `O=C(Nc1nnc(-c2ccco2)o1)c1ccc(Cl)s1`, the “hERG current change (%, negative = inhibition) at 10uM” value is reported as 8.23%.
With `COCCN=C1N[C@@H](c2ccccc2)C(C(=O)OC)=C(C)N1Cc1ccccc1` the “hERG current change (%, negative = inhibition) at 10uM” value was -16.8%.
In the case of `CCc1ccc(CN(C)C(=O)c2cc(S(=O)(=O)N3CCN(CC)CC3)ccc2Cl)cc1`, the “hERG current change (%, negative = inhibition) at 10uM” value is reported as -25.3%.
`CC(C)=CCCC(C)CN1CCC(n2nccc2NC(=O)c2ccccc2)CC1` (centres unmarked) was tested, and the “hERG current change (%, negative = inhibition) at 10uM” value was -69.6%.
With `O=c1oc2ccccc2c2c1ncn2CCN1CCOCC1` the “hERG current change (%, negative = inhibition) at 10uM” value was -8.76%.
For `CC1(C)Cc2c(C#N)c(N3CCN(C(=O)c4ccco4)CC3)nc(Cc3ccccc3)c2CO1`, the “hERG current change (%, negative = inhibition) at 10uM” value was -25.3%.
With `C=CCn1c(=N)c(C#N)cc2c(=O)n3ccccc3nc21` the “hERG current change (%, negative = inhibition) at 10uM” value was -35.3%.
`O=C1CCCS(=O)(=O)c2ccccc21` was tested, and the “hERG current change (%, negative = inhibition) at 10uM” value was 23.8%.
For `COc1ccc(CC(=O)Nc2c(C(=O)N3CCN(c4ncccn4)CC3)oc3ccccc23)cc1`, the “hERG current change (%, negative = inhibition) at 10uM” value was -63.7%.
`Cc1ccc2c(c1)cc(CN(Cc1ccc3c(c1)OCO3)C(=O)c1cnccn1)c1nnnn12` was tested, and the “hERG current change (%, negative = inhibition) at 10uM” value was -45.7%.
For `COc1ccc(-c2nnc(SCC(=O)NCc3cccs3)n2CC(C)C)cc1`, the “hERG current change (%, negative = inhibition) at 10uM” value was -15.2%.
With `O=c1cccccc1NCc1ccccc1` the “hERG current change (%, negative = inhibition) at 10uM” value was -17.3%.
`N#C/C(=C/c1ccccc1[N+](=O)[O-])c1nc(C2CC2)cs1` was tested, and the “hERG current change (%, negative = inhibition) at 10uM” value was -12.3%.
For `CCOc1ccc(OCCC(=O)OCC(=O)NCCc2ccc(S(N)(=O)=O)cc2)cc1`, the “hERG current change (%, negative = inhibition) at 10uM” value was -4.49%.
In the case of `COc1ccccc1N1CCN(C2CCN(C(=O)c3cccs3)CC2)CC1`, the “hERG current change (%, negative = inhibition) at 10uM” value is reported as -38.2%.
For `O=c1[nH]c(SCc2ccccc2)nc2ccsc12`, the “hERG current change (%, negative = inhibition) at 10uM” value was 5.3%.
With `O=C(N/C(=C/c1ccco1)C(=O)N1CCCCCC1)c1ccccc1` the “hERG current change (%, negative = inhibition) at 10uM” value was 13.2%.
For `CCc1nnc(NC(=O)c2cccs2)s1`, the “hERG current change (%, negative = inhibition) at 10uM” value was 9.54%.
With `O=C1[C@@H]2[C@H](C(=O)N1Cc1cccnc1)[C@H]1C=C[C@@H]2C1` the “hERG current change (%, negative = inhibition) at 10uM” value was -3.89%.
With `COc1ccccc1CNC(=O)COC(=O)c1cc([N+](=O)[O-])ccc1N1CCOCC1` the “hERG current change (%, negative = inhibition) at 10uM” value was -48.9%.
For `Cn1cc(CN2CCC(C(=O)Nc3cccc(-c4cscn4)c3)CC2)cn1`, the “hERG current change (%, negative = inhibition) at 10uM” value was 5.33%.
With `Cc1ccc(C)c(SCC(=O)NNC(=O)c2csc(N3CCOCC3)n2)c1` the “hERG current change (%, negative = inhibition) at 10uM” value was -55.1%.
In the case of `CSc1nc(N)nc(SCCS(=O)(=O)c2ccc(Cl)cc2)c1C#N`, the “hERG current change (%, negative = inhibition) at 10uM” value is reported as -3.5%.
With `CCCCn1c2ccc(C)cc2c2nnc(SCCN3CCCCC3)nc21` the “hERG current change (%, negative = inhibition) at 10uM” value was -74.3%.
`CC1(C)C2CC=C(/C=N/NC(=O)c3ccccc3Br)C1C2` (centres unmarked) was tested, and the “hERG current change (%, negative = inhibition) at 10uM” value was -2.58%.
`O=C(CN1C(=O)NC(Cc2c[nH]c3ccccc23)C1=O)Nc1ccc(F)c(F)c1F` (centres unmarked) was tested, and the “hERG current change (%, negative = inhibition) at 10uM” value was -5.36%.
In the case of `COc1ccccc1C(=O)Nc1cc(C)ccc1NC(=O)c1ccco1`, the “hERG current change (%, negative = inhibition) at 10uM” value is reported as -44.4%.
`Cc1nn(Cc2ccccc2)c(C)c1C(=O)NCc1ccccc1` was tested, and the “hERG current change (%, negative = inhibition) at 10uM” value was 6.55%.
For `O=C(CC1SC(=Nc2ccc(OC(F)F)cc2)N(CCN2CCOCC2)C1=O)Nc1ccc(F)cc1F` (centres unmarked), the “hERG current change (%, negative = inhibition) at 10uM” value was -82.9%.
In the case of `Cc1cc(C)cc(OCC(=O)N2N=C(C(F)(F)F)CC2(O)C(C)(C)C)c1` (centres unmarked), the “hERG current change (%, negative = inhibition) at 10uM” value is reported as 3.64%.
In the case of `CCN1C(=O)/C(=C/c2cc(C)n(C)c2C)SC1=Nc1ccc(OC)cc1`, the “hERG current change (%, negative = inhibition) at 10uM” value is reported as 9.24%.
`CCN(CC(=O)Nc1c(F)cccc1F)C(=O)Cc1c(C)nc2ccccc2c1C` was tested, and the “hERG current change (%, negative = inhibition) at 10uM” value was -55.1%.
In the case of `COc1ccc(NC(=O)CC(C)CC(=O)NCc2ccccc2)c(OC)c1` (centres unmarked), the “hERG current change (%, negative = inhibition) at 10uM” value is reported as -0.642%.
`Cc1cccc(-c2sc(Nc3ccccc3)n[n+]2-c2ccccc2)c1.[Cl-]` was tested, and the “hERG current change (%, negative = inhibition) at 10uM” value was -72%.
